# The supplement of paper PMC3545927
# The list shows a part of the results. The true hit rate is not given.
# Molecular target: furin, P09958
# Experiment: furin cleavage Z-score vs untreated control; higher = more cleavage, active = 3.5 or more, inactive = 1 or less, 8 variable residues between constant flanks
# Procedure, shortened: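 In 50 mM HEPES pH 7.5 with CaCl2 and NaCl, purified furin was incubated with bead-anchored 8-mer peptide–cDNA fusions at 1:10 enzyme:substrate in 0.01 ml. Incubation times were 7.5, 15 and 30 min. DNA set free by cleavage was adapter-tagged by PCR and sequenced, with read counts taken as abundance. Log counts relative to furin-free reactions, after lowess adjustment and median absolute deviation scaling, form the cleavage Z-score.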
# furin, P09958, sequence (P09958 whole entry): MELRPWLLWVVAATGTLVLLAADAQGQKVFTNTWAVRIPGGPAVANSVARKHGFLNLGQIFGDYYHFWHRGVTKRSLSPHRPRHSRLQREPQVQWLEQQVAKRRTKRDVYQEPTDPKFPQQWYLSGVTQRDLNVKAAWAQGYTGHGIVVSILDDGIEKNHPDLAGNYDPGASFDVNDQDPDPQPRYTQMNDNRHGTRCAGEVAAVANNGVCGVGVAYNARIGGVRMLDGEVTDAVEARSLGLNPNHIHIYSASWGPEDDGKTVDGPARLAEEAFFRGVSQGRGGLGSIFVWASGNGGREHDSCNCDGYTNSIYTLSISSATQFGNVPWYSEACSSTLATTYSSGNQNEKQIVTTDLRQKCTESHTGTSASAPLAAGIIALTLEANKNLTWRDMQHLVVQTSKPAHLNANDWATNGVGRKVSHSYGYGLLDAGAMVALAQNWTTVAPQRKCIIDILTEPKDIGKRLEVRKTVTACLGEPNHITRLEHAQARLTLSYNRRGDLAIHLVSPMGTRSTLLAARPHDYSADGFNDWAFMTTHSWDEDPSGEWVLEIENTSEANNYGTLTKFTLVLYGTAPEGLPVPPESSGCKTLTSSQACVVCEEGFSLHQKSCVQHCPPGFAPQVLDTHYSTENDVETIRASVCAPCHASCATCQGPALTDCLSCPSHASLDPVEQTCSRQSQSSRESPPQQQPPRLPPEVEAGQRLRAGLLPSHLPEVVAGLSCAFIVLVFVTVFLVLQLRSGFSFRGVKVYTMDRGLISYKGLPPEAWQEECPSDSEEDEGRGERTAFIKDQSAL
Sequence,furin cleavage Z-score (7.5 min),furin cleavage Z-score (15 min),furin cleavage Z-score (30 min)
CAMEECDQHLAGNASASA [HC32],-1.25 (inactive),-0.295 (inactive),0.17 (inactive)
CAGKAIPLEVAGNASASA [HC849],-0.874 (inactive),-0.849 (inactive),-0.983 (inactive)
CAEVVGSTWVAGNASASA [HC122],-0.227 (inactive),0.0769 (inactive),0.871 (inactive)
CASTDCSAHLAGNASASA [HC2511],-0.745 (inactive),-1.14 (inactive),1.19
CAPHRRRRRGAGNASASA [FS-555],5.9 (active),4.87 (active),5.4 (active)
CALFRRRRRGAGNASASA [FS-606],5.12 (active),5.02 (active),5.06 (active)
CAPGHLRRRGAGNASASA [FS-1046],-0.0765 (inactive),0.0326 (inactive),0.261 (inactive)
CAAPARERRGAGNASASA [FS-6],7.34 (active),8.29 (active),7.48 (active)
CATPPRERRGAGNASASA [FS-1095],-0.768 (inactive),-0.415 (inactive),-0.163 (inactive)
CAVIPVRRRGAGNASASA [HC730],-0.464 (inactive),0.132 (inactive),-0.326 (inactive)
CAAPKRRRRGAGNASASA [FS-323],4.98 (active),4.92 (active),3.74 (active)
CAHGLVSFLVAGNASASA [HC542],0.693 (inactive),-0.401 (inactive),0.576 (inactive)
CAVDYPYRLWAGNASASA [HC465],0.139 (inactive),0.651 (inactive),1.32
CATGPCSGSWAGNASASA [HC1856],-0.371 (inactive),-0.739 (inactive),-1.48 (inactive)
CARLKKFQEAAGNASASA [FS-2987],-0.948 (inactive),-1.1 (inactive),-1.63 (inactive)
CAGENLYFQSAGNASASA [TV1],-1.03 (inactive),-1.63 (inactive),-0.511 (inactive)
CAPINAYTTGAGNASASA [HC1191],0.157 (inactive),0.17 (inactive),0.965 (inactive)
CAAERRHYRPAGNASASA [FS-969],0.389 (inactive),0.437 (inactive),0.0544 (inactive)
CACHRRMRRGAGNASASA [FS-404],10.7 (active),8.52 (active),8.21 (active)
CAAERRRRRGAGNASASA [FS-2],4.28 (active),3.26,2.64
CAAESRACRGAGNASASA [FS-742],-0.725 (inactive),-0.739 (inactive),-0.66 (inactive)
CADEVDNKVKAGNASASA [CS4],-0.725 (inactive),-1.22 (inactive),-1.28 (inactive)
CAPGAATAFVAGNASASA [HC1072],0.989 (inactive),1.72,0.199 (inactive)
CASVAATLGFAGNASASA [HC789],1.93,0.468 (inactive),0.352 (inactive)
CARSADGRRFAGNASASA [FS-1654],-0.463 (inactive),-0.885 (inactive),-0.419 (inactive)
CAILTRRRRFAGNASASA [FS-1347],8.01 (active),8.67 (active),7.5 (active)
CAKDYRRIRFAGNASASA [FS-173],0.143 (inactive),-0.374 (inactive),0.736 (inactive)
CAGLRRRRRFAGNASASA [FS-531],7.13 (active),8.7 (active),7.24 (active)
CARVARRRRFAGNASASA [FS-1164],8.04 (active),10 (active),7.4 (active)
CATQVRRRRFAGNASASA [FS-1497],6.78 (active),10.5 (active),7.46 (active)
